From PubChem BioAssay (Tox21)
Inconclusive results are not listed. Calls of active or inactive are those of the source. Unless noted, calls follow the shape of the full dose curve.

How the values were obtained:
[1] = qHTS assay to identify small molecule agonists of the estrogen receptor beta (ER-beta) signaling pathway - cell viability counter screen (AID 1259380; active = well fitted curve in the direction sought with a large enough effect in the repeat runs; an effect the other way counts as inactive or inconclusive; also: nearly all actives have a fitted effect of over 30% in size; also: potency is read from the fitted curve at half-maximal effect); conditions: ER-beta-bla HEK293T viability, CellTiter-Glo luminescence, 16 h; series mostly up to 92.4 µM
In short: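 ER-beta-UAS-bla HEK293T cells in medium with 2% charcoal-stripped FBS were preincubated 6 hr at 37C, dosed with compound in DMSO for 16 hr, then after the bla read, CellTiter-Glo was added for 30 min at room temperature; luminescence recorded.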

[2] = target: Androgen receptor (Homo sapiens) (UniProt P10275); assay: qHTS assay to identify small molecule agonists of the androgen receptor (AR) signaling pathway in the presence of an antagonist (AID 1259381); conditions: MDA-kb2 MMTV-luciferase, AR agonist + nilutamide, 16 h; series mostly up to 92.4 µM; also: nearly all actives have a fitted effect of over 15% in size
In short: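 MDA-kb2 human breast carcinoma cells carrying an MMTV-luciferase reporter (AR- and GR-responsive) were treated with compounds at 15 concentrations plus 3.0uM final nilutamide for 16hr at 37C without CO2; luminescence was read after ONE-Glo addition.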

[3] = qHTS assay to identify small molecule antagonists of the estrogen receptor beta (ER-beta) signaling pathway - cell viability counter screen (AID 1259382; active = well fitted curve in the direction sought with a large enough effect in the repeat runs; an effect the other way counts as inactive or inconclusive; also: nearly all actives have a fitted effect of over 55% in size; also: potency is read from the fitted curve at half-maximal effect;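 as to activity change, negative = cytotoxicity: HEK293T cells carrying ER-beta-UAS-bla reporter stimulated with estradiol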); conditions: ER-beta-UAS-bla HEK293T viability, CellTiter-Glo luminescence, 16 h; series mostly up to 92.4 µM
In short: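 ER-beta-UAS-bla HEK293T cells (2,000/well, 2% charcoal-stripped FBS) were pre-incubated 6 hr at 37C, then given compound plus 1nM final 17-beta-estradiol for 16 hr. Viability was read in the same wells by CellTiter-Glo luminescence after 30 min at room temperature.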

[4] = target: Estrogen receptor (Homo sapiens) (UniProt P03372); assay: qHTS assay to identify small molecule agonists of the estrogen receptor alpha (ER-alpha) signaling pathway in the presence of an antagonist (AID 1259383); conditions: VM7Luc4E2 cells, ERE-luciferase, +ICI-182,780, 22 h; series mostly up to 92.4 µM; also: nearly all actives have a fitted effect of over 15% in size; also: potency is read from the fitted curve at half-maximal effect; as to activation: top concentration of the series differs between compounds
In short: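 VM7Luc4E2 cells (endogenous full-length ER-alpha, 4×ERE-luciferase) were precultured 5 days in phenol red-free medium with 10% charcoal-stripped FBS, given 10.0nM ICI-182,780 (final), then treated with compounds at 15 concentrations for 22hr at 37C; luminescence read with ONE-Glo.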

[5] = target: Thyrotropin receptor (Homo sapiens) (UniProt P16473); assay: qHTS assay to identify small molecule antagonists of the thyroid stimulating hormone receptor (TSHR) signaling pathway (AID 1259385); conditions: TSHR-HEK293 cAMP HTRF, TSH-stimulated antagonist mode; series mostly up to 92.4 µM; also: nearly all actives have a fitted effect of over 20% in size; also: potency is read from the fitted curve at half-maximal effect
In short: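 Antagonist mode: compound-treated TSHR-expressing HEK293 cells were stimulated with 1.5 ng/mL TSH (final) in presence of Ro20-1724 for 30 min at RT. HTRF cAMP detection after 1 h; each compound tested at 15 concentrations, triplicate.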

[6] = qHTS assay to identify small molecule agonists of the estrogen receptor alpha (ER-alpha) signaling pathway in the presence of an antagonist - cell viability counter screen (AID 1259386; active = well fitted curve in the direction sought with a large enough effect in the repeat runs; an effect the other way counts as inactive or inconclusive;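 also: cells exposed to compounds for 22 h at 37 °C before the viability read; nearly all actives have a fitted effect of over 30% in size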; also: potency is read from the fitted curve at half-maximal effect); conditions: VM7Luc4E2 viability, CellTiter-Fluor fluorescence, 22 h; series mostly up to 92.4 µM
In short: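 VM7Luc4E2 cells (endogenous full-length ER-alpha, 4×ERE-luciferase) were held 5 days in phenol red-free medium with 10% charcoal-stripped FBS, plated, then given 10.0nM ICI-182,780 and compounds at 15 concentrations for 22hr at 37C; viability read by CellTiter-Fluor fluorescence.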

[7] = target: Progesterone receptor (Homo sapiens) (UniProt P06401); assay: qHTS assay to identify small molecule agonists of the progesterone receptor (PR) signaling pathway (AID 1346784); conditions: PR-UAS-bla HEK293T, beta-lactamase FRET ratio, 16 h; series mostly up to 92.4 µM; also: nearly all actives have a fitted effect of over 30% in size
In short: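 PR-UAS-bla HEK 293T cells (beta-lactamase reporter under UAS) in 2% charcoal-stripped FBS, dosed with 23 nL compound after 6 hr, incubated 16hr at 37C. LiveBLAzer B/G FRET substrate added, fluorescence read after 2 hours.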

[8] = target: Progesterone receptor (Homo sapiens) (UniProt P06401); assay: qHTS assay to identify small molecule antagonists of the progesterone receptor (PR) signaling pathway (AID 1346795; active = well fitted inhibition curve with a large enough effect in the signal ratio in the repeat runs, not every such curve was filed as active; the % refers to the signal ratio; also: potency is read from the fitted curve at half-maximal effect); conditions: PR-UAS-bla HEK293T, beta-lactamase FRET ratio, 16 h; series mostly up to 92.4 µM
In short: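 PR-UAS-bla HEK293T cells with beta-lactamase reporter under UAS control, in 2% charcoal-stripped FBS, treated with compounds plus 1 nM promegestone (R5020, final) for 16 hr at 37C. Read-out: FRET beta-lactamase substrate fluorescence after 2 hr at room temperature.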

[9] = qHTS assay to identify small molecule agonists or antagonists of the thyroid stimulating hormone receptor (TSHR) signaling pathway - wild type cell line counter screen (AID 1259384); conditions: HEK293 wild type, cAMP HTRF counter-screen; series mostly up to 92.4 µM
In short: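 Counter screen in untransfected Hek293: compounds (15-point titration, triplicate) plus phosphodiesterase inhibitor Ro20-1724 added after 18 h plating; 30 min RT. Intracellular cAMP via competitive d2/cryptate immunoassay, 1 h incubation.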

[10] = qHTS assay to identify small molecule agonists of the androgen receptor (AR) signaling pathway in the presence of an antagonist - cell viability counter screen (AID 1259379; active = well fitted curve in the direction sought with a large enough effect in the repeat runs; an effect the other way counts as inactive or inconclusive; also: nearly all actives have a fitted effect of over 25% in size; also: potency is read from the fitted curve at half-maximal effect); conditions: MDA-kb2 viability, CellTiter-Fluor, 16 h; series mostly up to 92.4 µM
In short: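 MDA-kb2 human breast carcinoma cells (stable MMTV-luciferase, AR/GR responsive) were seeded 3,000 cells/well, pre-incubated 5 hr at 37C without CO2, then given 3.0uM nilutamide and compounds at 15 concentrations for 16 hr. Viability was read by CellTiter-Fluor fluorescence.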
% is scaled to controls: 0 for no effect and ±100 for the full control effect.

Thyrotropin receptor (Homo sapiens), sequence (P16473 whole entry, looked up): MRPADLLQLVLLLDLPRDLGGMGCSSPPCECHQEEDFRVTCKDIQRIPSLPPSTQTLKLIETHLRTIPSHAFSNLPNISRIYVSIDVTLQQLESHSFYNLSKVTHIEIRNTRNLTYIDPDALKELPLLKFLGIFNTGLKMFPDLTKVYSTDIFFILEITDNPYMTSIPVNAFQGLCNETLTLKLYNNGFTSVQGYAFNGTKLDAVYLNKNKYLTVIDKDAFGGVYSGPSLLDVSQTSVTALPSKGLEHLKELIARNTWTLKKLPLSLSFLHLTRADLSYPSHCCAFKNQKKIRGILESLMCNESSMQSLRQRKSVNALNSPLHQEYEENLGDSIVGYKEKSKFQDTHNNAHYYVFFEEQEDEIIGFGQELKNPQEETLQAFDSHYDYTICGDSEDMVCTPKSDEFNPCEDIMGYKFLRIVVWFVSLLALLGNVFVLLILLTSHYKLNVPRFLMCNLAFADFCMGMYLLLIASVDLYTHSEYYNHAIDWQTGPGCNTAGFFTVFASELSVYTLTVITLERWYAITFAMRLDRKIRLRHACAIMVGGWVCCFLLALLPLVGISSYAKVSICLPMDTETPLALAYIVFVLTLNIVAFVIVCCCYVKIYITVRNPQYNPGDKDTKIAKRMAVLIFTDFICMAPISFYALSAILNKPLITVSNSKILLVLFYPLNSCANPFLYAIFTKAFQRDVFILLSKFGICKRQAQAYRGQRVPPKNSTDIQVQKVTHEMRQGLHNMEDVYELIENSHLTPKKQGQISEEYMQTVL
Androgen receptor (Homo sapiens), sequence (P10275 whole entry, looked up): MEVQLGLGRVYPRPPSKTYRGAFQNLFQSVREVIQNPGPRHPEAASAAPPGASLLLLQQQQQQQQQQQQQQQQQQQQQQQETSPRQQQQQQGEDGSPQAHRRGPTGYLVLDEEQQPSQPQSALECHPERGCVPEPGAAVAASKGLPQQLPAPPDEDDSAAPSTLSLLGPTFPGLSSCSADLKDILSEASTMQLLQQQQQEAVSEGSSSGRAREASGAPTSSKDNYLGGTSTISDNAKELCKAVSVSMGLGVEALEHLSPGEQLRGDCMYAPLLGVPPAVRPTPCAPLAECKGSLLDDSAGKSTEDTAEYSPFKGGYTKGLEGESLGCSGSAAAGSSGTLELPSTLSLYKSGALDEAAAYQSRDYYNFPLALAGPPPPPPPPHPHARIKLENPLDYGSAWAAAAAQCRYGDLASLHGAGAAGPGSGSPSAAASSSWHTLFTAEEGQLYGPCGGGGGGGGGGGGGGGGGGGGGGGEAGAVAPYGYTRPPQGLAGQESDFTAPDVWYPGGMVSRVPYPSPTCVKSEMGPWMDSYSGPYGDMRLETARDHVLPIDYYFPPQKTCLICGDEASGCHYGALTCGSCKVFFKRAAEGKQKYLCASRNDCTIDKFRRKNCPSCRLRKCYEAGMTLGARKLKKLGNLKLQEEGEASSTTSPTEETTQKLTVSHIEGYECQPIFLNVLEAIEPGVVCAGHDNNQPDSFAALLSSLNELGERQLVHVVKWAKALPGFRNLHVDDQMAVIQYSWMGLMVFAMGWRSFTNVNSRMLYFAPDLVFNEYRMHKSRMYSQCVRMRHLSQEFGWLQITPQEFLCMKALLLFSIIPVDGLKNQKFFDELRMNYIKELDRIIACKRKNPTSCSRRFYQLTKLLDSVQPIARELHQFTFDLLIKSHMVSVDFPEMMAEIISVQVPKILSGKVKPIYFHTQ
Progesterone receptor (Homo sapiens), sequence (P06401 whole entry, looked up): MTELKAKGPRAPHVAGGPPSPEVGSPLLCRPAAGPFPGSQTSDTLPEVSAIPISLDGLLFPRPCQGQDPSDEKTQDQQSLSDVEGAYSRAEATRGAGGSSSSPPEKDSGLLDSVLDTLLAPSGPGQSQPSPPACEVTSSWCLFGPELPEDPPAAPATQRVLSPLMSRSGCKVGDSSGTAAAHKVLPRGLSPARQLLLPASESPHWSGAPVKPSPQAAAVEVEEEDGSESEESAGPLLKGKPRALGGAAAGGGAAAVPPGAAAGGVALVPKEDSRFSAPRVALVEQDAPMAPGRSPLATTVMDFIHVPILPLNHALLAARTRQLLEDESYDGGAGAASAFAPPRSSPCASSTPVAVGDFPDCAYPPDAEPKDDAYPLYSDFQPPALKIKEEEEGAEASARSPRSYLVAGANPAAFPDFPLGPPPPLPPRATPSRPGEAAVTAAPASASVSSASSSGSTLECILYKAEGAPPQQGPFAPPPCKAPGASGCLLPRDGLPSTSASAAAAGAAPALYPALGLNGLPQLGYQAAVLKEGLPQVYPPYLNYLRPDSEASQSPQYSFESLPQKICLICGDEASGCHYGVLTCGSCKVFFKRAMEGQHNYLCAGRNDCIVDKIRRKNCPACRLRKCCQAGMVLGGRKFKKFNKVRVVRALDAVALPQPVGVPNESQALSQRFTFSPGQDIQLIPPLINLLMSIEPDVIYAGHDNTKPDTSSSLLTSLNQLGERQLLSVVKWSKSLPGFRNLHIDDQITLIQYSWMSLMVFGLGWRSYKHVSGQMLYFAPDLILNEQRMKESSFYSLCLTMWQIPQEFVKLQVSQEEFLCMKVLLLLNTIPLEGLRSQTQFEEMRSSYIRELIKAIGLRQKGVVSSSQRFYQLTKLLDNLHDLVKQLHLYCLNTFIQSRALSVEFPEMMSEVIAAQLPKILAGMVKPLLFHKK
Estrogen receptor (Homo sapiens), sequence (P03372 whole entry, looked up): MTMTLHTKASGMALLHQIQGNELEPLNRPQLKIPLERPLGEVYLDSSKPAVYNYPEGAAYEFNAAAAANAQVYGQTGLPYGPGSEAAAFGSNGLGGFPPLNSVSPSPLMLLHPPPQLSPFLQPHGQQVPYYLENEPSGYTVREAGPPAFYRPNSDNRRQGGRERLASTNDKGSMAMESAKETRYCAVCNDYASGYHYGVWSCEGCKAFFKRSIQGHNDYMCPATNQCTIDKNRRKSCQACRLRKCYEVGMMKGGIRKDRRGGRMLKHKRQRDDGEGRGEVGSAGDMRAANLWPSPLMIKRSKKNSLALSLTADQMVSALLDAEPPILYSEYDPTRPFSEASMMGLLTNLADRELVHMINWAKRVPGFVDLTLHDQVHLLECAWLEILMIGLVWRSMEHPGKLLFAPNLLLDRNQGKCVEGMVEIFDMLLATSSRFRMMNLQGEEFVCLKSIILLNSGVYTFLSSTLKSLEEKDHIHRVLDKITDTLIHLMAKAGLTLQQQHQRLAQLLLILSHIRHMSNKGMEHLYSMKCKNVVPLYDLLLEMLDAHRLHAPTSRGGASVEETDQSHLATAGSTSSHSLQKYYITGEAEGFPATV

CCc1cccc(C)c1N(C(=O)C(=O)O)C(C)COC (centres undefined)
inactive: Potency [1] | Potency [2] | Potency [3] | Potency [4] | Potency [5] | Potency [6] | outcome [7] | Potency [8]

O[Si](c1ccccc1)(c1ccccc1)c1ccccc1
active: Potency [1] 48.6 µM
inactive: Potency [2] | Potency [4] | Potency [9] | Potency [5] | Potency [6] | outcome [7]

CN[C@H]1CC[C@@H](c2ccc(Cl)c(Cl)c2)c2ccc(S(N)(=O)=O)cc21
inactive: Potency [2] | Potency [4] | Potency [6]
active: Potency [1] 19.3 µM | Potency [3] 21.7 µM

[Cl][Sc]([Cl])[Cl]
inactive: Potency [1] | Potency [2] | Potency [3] | Potency [4] | Potency [9] | Potency [6] | outcome [7] | Potency [8]

CCCCNc1ccc(NCCCC)c2c1C(=O)c1ccccc1C2=O
inactive: activity change, negative = cytotoxicity [1] 6.16% [at 19 µM] | activation [2] -0.623% [at 19 µM] | activity change, negative = cytotoxicity [3] 15.6% [at 19 µM] | activation [4] -0.833% [at 19 µM] | activity change, negative = inhibition [5] -5.35% [at 19 µM] | activation [7] 0% [at 19 µM] | activity change, negative = inhibition [8] 12.4% [at 18.9 µM]

C=COCCCC
inactive: Potency [1] | Potency [2] | Potency [3] | Potency [4] | Potency [9] | Potency [5] | outcome [7]

CCc1c(C)cc(N)c(CC)c1N
inactive: Potency [1] | Potency [2] | Potency [3] | Potency [4] | Potency [9] | Potency [6] | outcome [7] | Potency [8]

CN(C)CCOc1ccc(/C(=C(/CCCl)c2ccccc2)c2ccccc2)cc1
inactive: Potency [2] | Potency [9]
active: Potency [1] 40.5 µM | Potency [3] 45.5 µM | Potency [5] 40.5 µM

O=C1OC2(c3ccccc31)c1ccc(O)c(Br)c1Oc1c2ccc(O)c1Br
active: Potency [5] 48.6 µM | Potency [6] 30.6 µM
inactive: Potency [1] | Potency [2] | Potency [3]

CCNc1nc(NC(C)(C)C)nc(OC)n1
inactive: Potency [1] | Potency [3] | Potency [4] | Potency [5] | outcome [7] | Potency [8]

Oc1cccc2c(O)cccc12
inactive: Potency [4] | Potency [6] | outcome [7]
active: Potency [1] 61.1 µM | Potency [3] 61.1 µM | Potency [8] 48.6 µM

NC(=O)c1ccccc1Cl
inactive: Potency [1] | Potency [3] | Potency [4] | Potency [6] | outcome [7] | Potency [8]

CN(C/C=C/c1ccccc1)Cc1cccc2ccccc12
inactive: Potency [10] | Potency [4] | outcome [7]

C[C@H]1O[C@@H](O[C@H]2CC[C@@]3(C)[C@H](CC[C@@H]4[C@@H]3C[C@@H](O)[C@]3(C)[C@@H](C5=CC(=O)OC5)CC[C@]43O)C2)C[C@H](O)[C@@H]1O[C@H]1C[C@H](O)[C@H](O[C@H]2C[C@H](O)[C@H](O[C@@H]3O[C@H](CO)[C@@H](O)[C@H](O)[C@H]3O)[C@@H](C)O2)[C@@H](C)O1
active: Potency [1] 0.168 µM | Potency [3] 0.188 µM
inactive: Potency [2] | Potency [4] | outcome [7]

COc1cc2ncnc(Nc3cccc(Cl)c3)c2cc1OC
inactive: activity change, negative = cytotoxicity [1] -15.7% [at 19 µM] | activation [2] -2.82% [at 19 µM] | activity change, negative = cytotoxicity [3] 0.759% [at 19 µM] | activation [4] -1.36% [at 19 µM] | cAMP activity change [9] 2.68% [at 18.9 µM, stronger effect = higher value] | activity change, negative = inhibition [5] 1.54% [at 19 µM] | activity change, negative = cytotoxicity [6] -5.87% [at 19 µM] | activation [7] -0.0125% [at 19 µM]

Cc1cc(C)c(O)c(C(C)(C)C)c1
inactive: Potency [1] | Potency [2] | Potency [3] | Potency [4] | Potency [9] | Potency [5] | outcome [7] | Potency [8]

CCC(C)(C)c1ccc(CC(C)CN2C[C@@H](C)O[C@@H](C)C2)cc1 (some centres undefined)
active: Potency [1] 26.6 µM
inactive: Potency [3] | Potency [4] | Potency [9] | outcome [7] | Potency [8]

Clc1nc(C(Cl)(Cl)Cl)c(Cl)c(Cl)c1Cl
inactive: Potency [4] | Potency [9] | Potency [6] | outcome [7]
active: Potency [10] 21.7 µM

CCCOC(=O)c1ccc(O)cc1
inactive: Potency [10] | Potency [9] | outcome [7]
active: Potency [4] 47.5 µM

Clc1ccc2c(Cl)ccnc2c1
inactive: Potency [1] | Potency [2] | Potency [3] | Potency [4] | Potency [9] | Potency [5] | outcome [7] | Potency [8]

C/C=C/C(=O)C1=C(C)C=CCC1(C)C
inactive: Potency [1] | Potency [2] | Potency [3] | Potency [4] | Potency [9] | Potency [5] | Potency [6] | outcome [7] | Potency [8]

O=C(CCN1CCC(c2ccccc2)C1)c1ccc2c(c1)OCCO2 (centres undefined)
inactive: Potency [1] | Potency [3] | Potency [4] | Potency [9] | Potency [6] | Potency [8]

O=C1CCC(=O)N1
inactive: Potency [1] | Potency [2] | Potency [3] | Potency [4] | Potency [5] | Potency [6] | outcome [7] | Potency [8]

O=C1OC(O)C(C(Cl)Cl)=C1Cl (centres undefined)
inactive: Potency [3] | Potency [4] | Potency [9] | Potency [5] | Potency [6]
active: Potency [1] 19.9 µM

CC/C=C\C/C=C\C/C=C\CCCCCCCC(=O)OC
active: Potency [1] 48.6 µM
inactive: Potency [2] | Potency [3] | Potency [4] | Potency [9] | Potency [5] | Potency [6] | outcome [7] | Potency [8]

Nc1ccc(F)c([N+](=O)[O-])c1
inactive: Potency [1] | Potency [3] | Potency [4] | Potency [9] | outcome [7] | Potency [8]

CC1=C(/C=C/C(C)=C/C=C/C(C)=C\C(=O)O)C(C)(C)CCC1
inactive: Potency [3] | Potency [4] | outcome [7] | Potency [8]
active: Potency [1] 9.72 µM

C=Cc1ccc(O)c(OC)c1
inactive: Potency [10] | Potency [4] | Potency [5] | Potency [6] | outcome [7]
